Pf apPOL block = Pf-apPOL inhibitors, biochemical, fluorescence; hit rate 0.25% among 210,000; Recombinant Pf-apPOL, molecular beacon fluorescence, 1.5 h; Plasmodium falciparum apicoplast DNA polymerase (apPOL); inhibition, % at 10 µM
mHTT-CaM PPI inh = mutant huntingtin-calmodulin interaction inhibitors – biochemical, AlphaScreen, primary screen | AID 1671202, 2021 | AlphaScreen His-mHTT/GST-CaM binding, luminescence | hit rate 3.6% among 190,000 | inhibition, % at 15 µM | P42858
A number is an active result; . = inactive; / = no result shown; + = active, no number. Sampled rows, rich in hits. Any-hit rate of the full collection: about 3.5%. Cut-off read from the data, not from the text of the source: active = inhibition above about 50%; inactive = the rest.

SMILES | Pf apPOL block | mHTT-CaM PPI inh
CCCN1CCN(c2ncc3c(n2)CCN(Cc2ccc(Br)cc2)C3)CC1 | . | .
COCCN=C1Nc2ccccc2NC12CCCN(C(=O)c1ccccc1C)C2 (stereo unspecified) | . | .
CN(C)c1ccc(/C=C/c2cc(/C=C/c3ccc(N(C)C)cc3)[n+]3nn(C)nc3n2)cc1 | . | 100
CN(C)c1cccc(C(=O)N2CCC(CCOc3ccccc3F)CC2)c1 | . | 95.0
Cn1cc(CCC(=O)NC2CCCCCCC2)c2ccccc21 | . | .
O=C(Nc1ccccc1NC(=O)c1ccccc1)c1ccccc1 | . | .
CCC(=O)NCCc1csc(C2CCN(C(=O)NC(C)(C)C)CC2)n1 | . | .
COc1ccc(-c2[nH]ncc2Oc2ccccc2)c(O)c1 | . | .
CCC(CC)C(=O)N1CCc2c(c(C(=O)NCc3ccc(F)cc3)nn2C)C1 | . | 58
COc1ccc(-n2nc3c(c2NC(=O)/C=C/c2cc(OC)c(OC)c(OC)c2)CSC3)cc1 | . | .
NC(=O)c1oc2ccccc2c1NC(=O)C1CCCN1S(=O)(=O)c1ccc(F)cc1 (stereo unspecified) | . | 67
Cc1cc(F)ccc1NC(=O)Cc1nnc(-c2ccc3ncccc3c2)o1 | . | .
O=C(Sc1n[nH]c(=O)[nH]c1=O)c1ccc(Cl)cc1 | . | .
CC(=O)Nc1c(-c2ccc(C)cc2)c(=O)c2ccccc2n1C | . | .
Nc1cc(S(=O)(=O)O)c(N)c2c1C(=O)c1ccccc1C2=O | . | /
CCOc1ccc(NC2=CC(=NS(=O)(=O)c3ccc(OCC)cc3)c3ccccc3C2=O)cc1 | . | 75
CC(C)C(=O)NC1CCc2[nH]c3ccc(Br)cc3c2C1 (stereo unspecified) | . | 53
N#CC1=C(N)C(C#N)(C#N)C(c2ccc(Cl)cc2Cl)C2CCCC=C12 (stereo unspecified) | . | .
COc1ccc2c(=O)c(-c3cscn3)coc2c1 | . | .
N#C/C(=C\c1ccco1)c1nc(-c2ccccc2)cs1 | . | .
COc1ccc(CCCC(=O)Nc2ccc(Cl)cc2C)cc1 | . | .
CCOc1ccccc1NC(=O)c1c(NCc2ccncc2)sc2c1CCC2 | . | .
COc1ccc(Nc2nc(N)nc(CN3CCN(c4ccccc4)CC3)n2)cc1 | . | 54
Cc1ccc(/C=C2\N=C(c3cccc(F)c3)OC2=O)cc1 | 63 | .
Cn1c(=O)c2c(-c3ccccc3)n(-c3ccccc3)cc2n(C)c1=O | . | .
SMILES | Pf apPOL block | mHTT-CaM PPI inh
CCOc1ccccc1/C=C1\C(=O)Nc2ccc(F)cc21 | . | 96
O=C(O)CCc1ccc(-c2ccc(F)cc2)[nH]1 | . | .
CCC1=NN(C(=O)c2ccc(Cl)cc2)C(O)(c2ccc(Br)cc2)C1 (stereo unspecified) | . | 85
COc1ccc(S(=O)(=O)N2CCc3ccccc32)cc1C(=O)O | . | .
O=C1C(Nc2ccc(F)c(F)c2)=C(N2CCOCC2)C(=O)c2ccccc21 | . | .
Cc1nnsc1C(=O)N1CCN(CCNC(=O)c2cccs2)CC1 | . | .
O=C1CCCC(=O)N1c1ccc(NC2CCCc3ccccc32)c([N+](=O)[O-])c1 (stereo unspecified) | . | 63
O=[N+]([O-])c1ccc(-c2csc(Nc3ccc(Oc4ccccc4)cc3)n2)cc1 | . | 60
CCCCC[C@@H](C)N1C[C@H](COCc2ccccc2)Oc2cc(N3CC[C@@H](N(C)C)C3)ccc2S1(=O)=O | . | .
Cn1nc(COCc2ccccc2)c2c1CCN(S(=O)(=O)c1ccc3c(c1)CCC3)C2 | . | 56.5
O=C(Nc1nc(-c2ccncc2)cs1)c1ccco1 | . | .
O=C(CC(NCc1ccccc1)C(=O)O)Nc1ccc(Nc2ccccc2)cc1 (stereo unspecified) | . | .
O=C1CN(C(=O)c2ccco2)CC(=O)N1 | . | .
CC(C)n1c(CC2CCN(C(=O)c3cc(-c4ccccc4)n[nH]3)C2)nc2cccnc21 (stereo unspecified) | . | 59
COc1ccccc1-c1c(C(F)(F)F)oc2cc(OCC=C(C)C)ccc2c1=O | . | .
Oc1ccc(C=Nc2ccc(I)cc2)cc1 | . | .
Cc1cc(C)c(S(=O)(=O)N=C2C=CC(=O)C(Br)=C2)cc1C | . | 58.0
Clc1cc2c(cc1/C=N/Nc1nc3ccccc3[nH]1)OCO2 | / | +
COc1cccc(C=C2Oc3c(ccc(O)c3CN3CCCC3)C2=O)c1 | . | .
COC1=CC(=Cc2c(N)n3nc(-c4ccccc4C)sc3nc2=O)C=CC1=O | . | 57
O=C(Cn1[nH]c2c(cnc3ccc(F)cc32)c1=O)Nc1ccc(Br)cc1 | . | 64.1
CC1Cc2ccccc2N1C(=O)Cn1nc(-n2cccn2)ccc1=O (stereo unspecified) | . | .
O=C1NC(=O)N(c2ccccc2F)C(=O)/C1=C/c1cn(CC(=O)N2CCCC2)c2ccccc12 | . | 75
COc1ccc(C2CC(c3ccc(Cl)cc3Cl)Nc3nc(N)nn32)cc1 (stereo unspecified) | . | .
COc1ccc(NC(=O)C2CC2)cc1OC | . | .
SMILES | Pf apPOL block | mHTT-CaM PPI inh
CC(C)(C)S(=O)(=O)C(C#N)=CN1CCC(n2cccc2)CC1 | . | /
CC1=C(C(=O)Nc2ccc(C)cc2)C2(CCC(C)CC2)OC1=O (stereo unspecified) | . | .
O=c1[nH]nc(SCc2nnc(-c3ccc([N+](=O)[O-])cc3)o2)n1C1CCCCC1 | . | /
CCc1ccc(S(=O)(=O)N=C2C=CC(=O)C(Br)=C2)cc1 | . | 72.0
CC(NC(=O)CC1Sc2ccccc2NC1=O)C(C)(C)C (stereo unspecified) | . | .
COc1cc(N2CN=c3s/c(=C\c4cccc([N+](=O)[O-])c4)c(=O)n3C2)cc(OC)c1OC | . | .
O=C1C(=O)N(CCO)C(c2ccccc2[N+](=O)[O-])C1=C(O)c1ccccc1 (stereo unspecified) | . | .
CCN(CC)c1ccc(/C=C2\SC(N3CC(C)OC(C)C3)=NC2=O)cc1 (stereo unspecified) | . | .
CCCOc1ccc(C2C(=O)N(C3CCCCC3)CC(=O)N2CCCOCC)cc1OC (stereo unspecified) | . | .
Cc1cc(C)c(C#N)c(OC(=O)c2cccs2)n1 | . | /
Cc1ccc(C2C(C#N)=C(N)Oc3c2sc2ccccc32)o1 (stereo unspecified) | . | 86
COc1ccc(C=C2Oc3c(ccc4c3CN(CCN3CCOCC3)CO4)C2=O)c(OC)c1 | . | 54.9
COc1ccc(C2CC(=O)Nc3n[nH]c(-c4ccccc4)c32)cc1OC (stereo unspecified) | . | .
Cc1ccnc(NC(=O)C2CCCN(c3cc(-n4cccn4)ncn3)C2)c1 (stereo unspecified) | . | .
O=C(Cc1nc(-c2cccnc2)n[nH]1)Nc1ccc(F)c(F)c1 | . | .
CCNc1nc(NC(C)C)nc(OCCNS(=O)(=O)c2cc(C)ccc2C)n1 | . | .
CCOc1nccnc1N1CCC(NC(=O)Cc2cccnc2)C1 (stereo unspecified) | . | .
O=C(Nc1cccn2nc(C3CC3)nc12)c1ccccc1 | . | .
O=C1c2ccccc2C(=O)c2c1cc(S(=O)(=O)O)c(O)c2O | / | 52
